{
  "source": "the supplement of paper PMC13380429",
  "key": {"[1]": {"tested_on": "Vero E6 infected with SARS-CoV-2", "experiment": "morphology score (similarity to uninfected cells); higher = more like uninfected cells", "settings": "24 h"}, "[2]": {"tested_on": "Vero E6 infected with SARS-CoV-2", "experiment": "SARS-CoV-2 infection rate relative to infected DMSO; higher = more infection, active = 60 or less", "settings": "24 h"}},
  "data": [
    {"smiles": "CC(=O)Nc1ccc(OC[C@](C)(O)C(=O)Nc2ccc([N+](=O)[O-])c(C(F)(F)F)c2)cc1", "note": "[andarine] (10 µM)", "values": [
      {"measurement": "morphology score", "setting": "[1]", "value": -0.0126},
      {"measurement": "SARS-CoV-2 infection rate", "setting": "[2]", "value": "116% (inactive)"}
    ]},
    {"smiles": "FC(F)OC(F)(F)C(F)Cl", "note": "(configuration not stated) [enflurane] (10 µM)", "values": [
      {"measurement": "morphology score", "setting": "[1]", "value": 0.188},
      {"measurement": "SARS-CoV-2 infection rate", "setting": "[2]", "value": "98.5% (inactive)"}
    ]},
    {"smiles": "OC[C@H]1O[C@H](O[C@]2(CCl)O[C@H](CCl)[C@@H](O)[C@@H]2O)[C@H](O)[C@@H](O)[C@H]1Cl", "note": "[sucralose] (10 µM)", "values": [
      {"measurement": "morphology score", "setting": "[1]", "value": 0.0888},
      {"measurement": "SARS-CoV-2 infection rate", "setting": "[2]", "value": "97% (inactive)"}
    ]},
    {"smiles": "C#CCOC(=O)C1=CCCN(C)C1", "note": "[arecaidine-propargyl-ester] (10 µM)", "values": [
      {"measurement": "morphology score", "setting": "[1]", "value": 0.0331},
      {"measurement": "SARS-CoV-2 infection rate", "setting": "[2]", "value": "93.5% (inactive)"}
    ]},
    {"smiles": "CC(C)CNc1nc(-c2cccc3ncccc23)cn2c(-c3ccc(C(=O)NC4CC4)cc3)cnc12", "note": "(10 µM)", "values": [
      {"measurement": "morphology score", "setting": "[1]", "value": -0.233},
      {"measurement": "SARS-CoV-2 infection rate", "setting": "[2]", "value": "99.5% (inactive)"}
    ]},
    {"smiles": "Oc1cc2c(cc1O)[C@H](Cc1cccc3ccccc13)NCC2", "note": "(10 µM)", "values": [
      {"measurement": "morphology score", "setting": "[1]", "value": -0.102},
      {"measurement": "SARS-CoV-2 infection rate", "setting": "[2]", "value": "119% (inactive)"}
    ]},
    {"smiles": "CCCCCCCCCCCCCCSCC(=O)O", "note": "[tetradecylthioacetic-acid] (10 µM)", "values": [
      {"measurement": "morphology score", "setting": "[1]", "value": -0.0649},
      {"measurement": "SARS-CoV-2 infection rate", "setting": "[2]", "value": "112% (inactive)"}
    ]},
    {"smiles": "N[C@@H](CS(=O)O)C(=O)O", "note": "[L-cysteinesulfinic-acid] (10 µM)", "values": [
      {"measurement": "morphology score", "setting": "[1]", "value": -0.0506},
      {"measurement": "SARS-CoV-2 infection rate", "setting": "[2]", "value": "108% (inactive)"}
    ]},
    {"smiles": "CCc1ccc(Cc2ccc3c(c2)[C@]2(OC3)O[C@H](CO)[C@@H](O)[C@H](O)[C@H]2O)cc1", "note": "[tofogliflozin] (10 µM)", "values": [
      {"measurement": "morphology score", "setting": "[1]", "value": 0.023},
      {"measurement": "SARS-CoV-2 infection rate", "setting": "[2]", "value": "94.5% (inactive)"}
    ]},
    {"smiles": "CCN(CC)S(=O)(=O)c1ccc(C(=O)O)cc1", "note": "[etebenecid] (10 µM)", "values": [
      {"measurement": "morphology score", "setting": "[1]", "value": 0.125},
      {"measurement": "SARS-CoV-2 infection rate", "setting": "[2]", "value": "105% (inactive)"}
    ]},
    {"smiles": "NC(=O)NC(=O)Cc1ccccc1", "note": "[phenacemide] (10 µM)", "values": [
      {"measurement": "morphology score", "setting": "[1]", "value": 0.0778},
      {"measurement": "SARS-CoV-2 infection rate", "setting": "[2]", "value": "114% (inactive)"}
    ]}
  ]
}
